High-throughput results deposited in PubChem BioAssay by National Center for Advancing Translational Sciences (NCATS).
Mito fusion yeast = inhibitors of mitochondrial division or activators of mitochondrial fusion | AID 485298 | S. cerevisiae fusion-defective mutant growth rescue, CellTiterGlo 48 h | 320,000 compounds, 0.23% hits | Potency, µM (top dose mostly 46.1 µM), for inactives: at the top dose growth rescue (activation), hits mostly activators; further: % of control where 0% means no effect; nearly all actives have a fitted effect of over 45% in size
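Compounds are tested for their ability to restore growth of mitochondrial fusion-defective yeast strains at non-permissive 37C in YPEG medium over 48 hours. Viability is quantified by luciferase luminescence.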
AT treatment = potential ataxia-telangiectasia treatments restoring KAP-1 phosphorylation | 320,000 compounds, 0.19% hits | Potency, µM (highest dose often 57.5 µM), inactives show at the highest dose activation, most hits filed as activators | F2112 A-T fibroblasts, KAP-1 phosphorylation AlphaLISA; neocarzinostatin DNA damage 30 min before lysis | AID 485349; further: % of control where 0% means no effect; nearly all actives have a fitted effect of over 45% in size
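hTERT-immortalized A-T patient fibroblasts (F2112), 500 cells/well in OPTI-MEM, 1% FBS, got compounds for 60 min, then NCS for 30 min at 37C. Lysates were then assayed for phospho-KAP-1 by AlphaLISA (anti-pKAP1 donor, anti-KAP1 acceptor beads), 6 hr at 25C.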
Abeta rescue = A-beta toxicity reversal in yeast; yeast expressing A-beta42, growth rescue, OD600, 48 h; response scale: 0% DMSO, 100% iron-clioquinol control; Potency, µM (series often up to 46.1 µM), actives largely listed as activators; 410,000 compounds, 0.063% hits; AID 1347071; further: nearly all actives have a fitted effect of over 55% in size
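Growth rescue measured by 600 nm absorbance after 48 h yeast culture at 30 C with compound. Values normalized between DMSO and an equimolar ferric chloride plus clioquinol control.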
aSyn yeast inh = inhibitors of alpha-synuclein toxicity in yeast; Yeast expressing alpha-synuclein, growth rescue, BacTiter-Glo, 24 h; Potency, µM (titrated, usually from 46.1 µM), without a hit: top-dose growth rescue (activation), actives largely listed as activators; 370,000 compounds, 0.14% hits; further: % of control where 0% means no effect; nearly all actives have a fitted effect of over 65% in size
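Readout is rescue of growth in alpha-synuclein-expressing yeast, so inhibitors of toxicity appear as activators. Growth after 24 hr at 30 deg C in galactose medium is quantified by luminescence.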
TDP-43 yeast inh = inhibitors of TDP-43 toxicity in yeast; 410,000 compounds, 1.8% hits; Potency, µM (highest dose often 46.1 µM), without a hit: at the top dose growth rescue (activation), actives largely listed as activators; TDP-43 expressing yeast growth rescue, BacTiter-Glo, 24 h; AID 652104; further: % of control where 0% means no effect; nearly all actives have a fitted effect of over 50% in size
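Galactose-induced TDP-43 yeast, OD600=0.02, compound pinned; 24 hr, 30 deg C; BacTiter-Glo luminescence for growth. Inhibitors of TDP-43 toxicity read as activators.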
GRP78 ERSR act = induces the endoplasmic reticulum stress response in human glioma cells | U87-MG GRP78 promoter luciferase reporter, 16 h | Potency, µM, inactives show at the top dose activation, usual class: activators | 420,000 compounds, 0.02% hits | AID 602332; further: series mostly up to about 76 µM; % of control where 0% means no effect; nearly all actives have a fitted effect of over 35% in size
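ERSR induction read as luciferase luminescence (Bright-Glo, 10 min at room temperature) in stably transfected human U87-MG glioma cells exposed to compounds for 16 h, using GRP78 as sensor.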
* marks the source's active call; other numbers are inactive results; i = inactive; ? = inconclusive; . = no result shown; [ ] = dose if it differs, or a comment. Compounds with a hit are over-represented: about 2.1% of the library has one in this group of screens. The call rests on the fitted dose curve; in most records, active means well fitted curve in the direction sought with a large enough effect; inconclusive means small, poorly fitted or top-dose-only effect, or another doubt; inactive means no such curve, though single readings can be large; an effect the other way counts as inactive or inconclusive. Potency means the concentration at half of the fitted maximal effect.

SMILES | Mito fusion yeast | AT treatment | Abeta rescue | aSyn yeast inh | TDP-43 yeast inh | GRP78 ERSR act
Oc1ccc(N=Nc2ccccc2)cc1 | 10% | -5% | i | -15% | 18µM* | ?
Cc1cccc(NC(=S)NC(=O)Cc2ccccc2)c1C | -9% | -7% | 7.9µM* | 15% | ? | 4%
CC(C)c1c(C(=O)N(C)CC2CCCN(C)C2)cnn1-c1nccc(-c2cccs2)n1 (stereo unspecified) | . | . | . | . | . | 1%
COc1cc2ccccc2cc1C(=O)N1CCN(C(C)=O)CC1 | -1% | 10% | i | -2% | 11% | -4%
CC(Nc1cc(N2CCNCC2)ccc1[N+](=O)[O-])c1ccccc1 (stereo unspecified) | -15% | 12% | i | 8% | 5% | -4%
CCN1C(=O)[C@H]2[C@@H](c3ccc(-c4ccc(Cl)c(Cl)c4)cc3)N[C@@](C)(C(=O)OC)[C@H]2C1=O | 15% | 10% | i | -9% | 20µM* | -2%
CCOC(=O)N/N=C/c1cn(CCCOc2ccccc2)c2ccccc12 | 14% | 6% | i | 9% | 11µM* | -5%
Cc1ccn(CCC(=O)N2CCOc3ccc(C(O)C4CCCCC4)cc3C2)n1 (stereo unspecified) | . | . | . | . | . | -2%
COc1ccc2c(c1)CCc1cnc(-n3ncc(C(=O)NCc4cc(C)no4)c3C3CC3)nc1-2 | . | . | . | . | . | 4%
O=C(O)c1ccc(NCc2cccc(Br)c2)cc1 | 10µM* | 0% | i | ? | 11µM* | 1%
CCOC(=O)c1ccc(NC(=O)C2CCCN(c3ccc(Sc4ccc(C)cc4)nn3)C2)cc1 (stereo unspecified) | . | . | i | . | 24% | -3%
CCOC(=O)C1=C(C)NC(C)=C(C(=O)OC)C1c1cccc([N+](=O)[O-])c1 (stereo unspecified) | -21% | 23% | i | 20% | 35µM* | -4%
O=C(Nc1cccc2cccnc12)c1ccccc1Cl | . | . | i | -2% | 5% | -3%
Cc1ccc2c(c1)C(c1ccc(F)cc1)N(C(=O)COc1ccc(Cl)cc1Cl)CC(=O)N2 (stereo unspecified) | . | . | i | . | 11% | -5%
O=C1CC[C@H](C(=O)N2CCCCC2)N1 | . | . | . | . | . | -4%
Cc1cccc(C(=O)O/N=C(\N)c2ccccn2)c1 | -1% | 2% | i | -24% | 13µM* | -17%
COc1ccccc1N1CCN(C(=O)c2cc(-c3ccc4c(c3)OCO4)on2)CC1 | 6% | . | i | -1% | -12% | -2%
CCNc1nc(NCC)nc(N(C#N)CCOc2ccccc2)n1 | 13% | 7% | i | -5% | 8% | 1%
CCc1ccc(N(CC)C(=O)Cc2c(C(=O)O)n(C)c3ccccc23)cc1 | 17% | -4% | i | -11% | 28µM* | -2%
CS(=O)(=O)c1ccc(C(=O)OCc2nnc(-c3ccc(Cl)cc3)o2)cc1[N+](=O)[O-] | -11% | -5% | i | -24% | 18µM* | ?
Cc1ccc2nc(-c3ccc(NS(=O)(=O)c4ccc(F)c(F)c4)cc3)sc2c1 | -32% | 10% | i | -27% | 25µM* | -3%
Cc1ccc(Nc2c3c(nc4nncn24)CCC3)cc1 | . | . | i | . | 16µM* | .
CCN1C(=O)[C@H]2[C@@H](c3ccc(-c4ccc(Cl)c(Cl)c4)cc3)N[C@@](CC(C)C)(C(=O)OC)[C@H]2C1=O | 16% | 35µM* | i | 4% | -22% | -3%
Clc1ccccc1Nc1ncnc2c1nnn2Cc1ccccc1 | -2% | -2% | i | -6% | -8% | 2%
COc1ccc(NC(=O)CN(C)S(=O)(=O)c2ccc(Cl)cc2)c([N+](=O)[O-])c1 | 1% | -3% | i | 1% | -16% | -3%
SMILES | Mito fusion yeast | AT treatment | Abeta rescue | aSyn yeast inh | TDP-43 yeast inh | GRP78 ERSR act
Cc1nnc(NC(=O)c2ccc(S(=O)(=O)N3CC(C)CC(C)C3)cc2)o1 (stereo unspecified) | 31% | -4% | ? | 16µM* | -7% | 0%
Cc1nc([N+](=O)[O-])c(NCCO)n1Cc1ccccc1 | 3% | -3% | i | 1% | -12% | -3%
O=C(NCc1ccccc1F)C(=O)NCC(c1ccco1)S(=O)(=O)c1cccs1 (stereo unspecified) | . | . | i | . | 8% | -2%
CC1CCN(C(=O)CCNS(=O)(=O)c2ccc(Br)cc2)CC1 | ? | 11% | i | 3.5µM* | -11% | -4%
CCOC(=O)c1cc(-c2ccc(F)cc2)n(CC(=O)NC(C)CC)c1C (stereo unspecified) | 4% | -1% | i | 1% | 22% | -3%
Cc1cc(NS(=O)(=O)c2ccc(Br)s2)no1 | . | . | i | -1% | 10% | -5%
O=C(CN1C(=O)/C(=C\c2cccc(Br)c2)Oc2ccccc21)NCCCN1CCOCC1 | -40% | 1% | i | 14% | ? | 4%
COC(=O)C1CCN(Cc2ccc3c(c2)CN(C(=O)c2cc(-c4ccc(C)o4)[nH]n2)CCO3)CC1 | . | . | . | . | . | -4%
COc1ccc(-c2csc3ncnc(N4CCN(S(=O)(=O)c5ccc(Cl)s5)CC4)c23)cc1 | 16% | -5% | i | 3% | -12% | -8%
CCOc1cc(CNc2ccc(O)cc2)ccc1OCc1ccc(Cl)cc1 | . | . | i | . | 35µM* | ?
O=C(COc1ccc2ccccc2c1Br)N1CCCC1 | 3% | 27% | i | 5% | 11µM* | 16%
O=C1CCCN1CCCNS(=O)(=O)c1cccs1 | . | -16% | i | -1% | 7% | -2%
COCCCNC(=O)c1cc(-c2cccnc2)nc2ccc(S(=O)(=O)N3CCC(C)CC3)cc12 | . | . | i | . | 1% | -5%
Cc1ccc(/C=C/C(=O)c2ccccc2O)cc1 | -1% | 1% | i | 0% | 7% | 7%
CNC(=O)COC(=O)/C=C/c1nc2ccccc2s1 | -16% | -6% | i | 7% | 16µM* | -2%
Fc1ccccc1COc1ccc(/C=N/n2cnnc2)cc1 | 3% | 12% | i | 0% | 11µM* | 5%
COc1cccc(C(=O)NCc2nc(-c3cccc(NC(=O)c4ccoc4C)c3)oc2C)c1 | . | . | . | . | . | -1%
c1ccc2sc(Nc3nc4cc5c(cc4s3)OCO5)nc2c1 | 14µM* | 3% | i | -17% | -5% | 0%
COc1ccc(C(=O)NCC2Cc3cc(F)cc(-c4cncnc4)c3O2)cc1 (stereo unspecified) | . | . | . | . | . | 1%
O=C(CCN1C(=O)C2C3C=CC(C3)C2C1=O)NC1CCCc2ccccc21 (stereo unspecified) | -1% | -7% | i | 0% | -3% | -2%
O=C1NC(c2cccc3ccccc23)Nc2ccc(Cl)cc21 (stereo unspecified) | . | . | i | 1% | 11µM* | -7%
CN(C)c1ccc(/C=C/c2ccnc3cc(Cl)ccc23)cc1 | . | . | . | 1% | . | -1%
Cc1cc(-c2ccc(C)c(S(=O)(=O)NCc3ccc(Br)cc3)c2)on1 | ? | 6% | i | 14% | 18µM* | -3%
Oc1ccc(Br)cc1-c1ccn[nH]1 | 5% | 23% | i | -7% | 13µM* | 3%
